# Test results taken from the supplement of paper PMC10849652.
# The full data set covers some 8,800 targets. This sample favours those with a hit. About 0.5% of all pairs of compound and target were hits. Unmarked numbers belong to inactive results.
# Experiments:
# Assay in all cases: log2 fold change, soluble protein after heating vs DMSO (PISA); higher = thermal stabilisation; K562 lysate, 10 uM; active = over 0.2 and 3.5 SD of the protein, either way, in both replicates (recomputed)
# [1] = compound: c1ccc([C@@H]2C[C@H]2NC2CCNCC2)cc1
# Summary of the method: (§1)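 A 30 min treatment with 10 μM compound was applied to crude K562 extract at 1 mg/mL protein in PBS pH 7.4 with 1 mM MgCl2. Heating for 3 min spanned 48°C-58°C, after which aliquots were pooled, adjusted to 0.5% NP-40 at 4°C and spun at 21,000xg for 90 min. TMTpro 16plex LC-MS/MS of the supernatant, with channel sums equalised, gave values recorded as log-two fold change in thermal stability against solvent controls, from duplicates.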
# [2] = compound: C1=CC=C(C=C1)[C@H](COC2=CC3=C(C=C2)NC(=O)N3)NC(=O)C4=CC=CN(C4=O)CC5=CC(=C(C=C5)F)F
# Summary of the method: as §1
# [3] = compound: CC1=C(SC2=C1C(=N[C@H](C3=NN=C(N32)C)CC(=O)N)C4=CC=C(C=C4)Cl)C
# Summary of the method: as §1
# [4] = compound: CC1=C2C(=CC=C1)N=C(N(C2=O)C3=CC=CC=C3C)CN4C=NC5=C(N=CN=C54)N
# Summary of the method: as §1
# [5] = compound: Cc1sc2c(c1C)C(c1ccc(Cl)cc1)=N[C@@H](CC(=O)OC(C)(C)C)c1nnc(C)n1-2
# Summary of the method: as §1
# UniProt Q10713, sequence (Q10713 whole entry, looked up): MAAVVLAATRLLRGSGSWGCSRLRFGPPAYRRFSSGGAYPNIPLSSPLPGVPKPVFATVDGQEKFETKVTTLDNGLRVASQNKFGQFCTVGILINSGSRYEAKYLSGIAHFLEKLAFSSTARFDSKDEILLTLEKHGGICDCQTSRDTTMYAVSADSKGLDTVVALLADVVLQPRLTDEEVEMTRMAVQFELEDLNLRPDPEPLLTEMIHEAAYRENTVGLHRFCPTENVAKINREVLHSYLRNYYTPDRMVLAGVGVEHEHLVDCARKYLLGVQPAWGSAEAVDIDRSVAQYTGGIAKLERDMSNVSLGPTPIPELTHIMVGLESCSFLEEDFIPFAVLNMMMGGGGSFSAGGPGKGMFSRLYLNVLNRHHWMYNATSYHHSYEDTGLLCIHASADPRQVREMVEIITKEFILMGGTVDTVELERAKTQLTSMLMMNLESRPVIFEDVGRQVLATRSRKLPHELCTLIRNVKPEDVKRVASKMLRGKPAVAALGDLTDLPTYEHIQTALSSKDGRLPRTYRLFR
# UniProt P11309, sequence (P11309 whole entry, looked up): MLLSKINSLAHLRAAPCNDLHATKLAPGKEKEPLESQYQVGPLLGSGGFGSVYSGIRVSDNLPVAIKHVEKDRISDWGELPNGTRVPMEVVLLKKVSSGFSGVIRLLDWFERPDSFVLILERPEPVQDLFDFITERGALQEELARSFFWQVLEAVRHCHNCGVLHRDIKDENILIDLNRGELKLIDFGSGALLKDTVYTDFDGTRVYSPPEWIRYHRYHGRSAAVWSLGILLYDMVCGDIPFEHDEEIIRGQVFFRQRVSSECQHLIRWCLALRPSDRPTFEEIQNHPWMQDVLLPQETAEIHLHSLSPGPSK
# UniProt O94806, sequence (O94806 whole entry, looked up): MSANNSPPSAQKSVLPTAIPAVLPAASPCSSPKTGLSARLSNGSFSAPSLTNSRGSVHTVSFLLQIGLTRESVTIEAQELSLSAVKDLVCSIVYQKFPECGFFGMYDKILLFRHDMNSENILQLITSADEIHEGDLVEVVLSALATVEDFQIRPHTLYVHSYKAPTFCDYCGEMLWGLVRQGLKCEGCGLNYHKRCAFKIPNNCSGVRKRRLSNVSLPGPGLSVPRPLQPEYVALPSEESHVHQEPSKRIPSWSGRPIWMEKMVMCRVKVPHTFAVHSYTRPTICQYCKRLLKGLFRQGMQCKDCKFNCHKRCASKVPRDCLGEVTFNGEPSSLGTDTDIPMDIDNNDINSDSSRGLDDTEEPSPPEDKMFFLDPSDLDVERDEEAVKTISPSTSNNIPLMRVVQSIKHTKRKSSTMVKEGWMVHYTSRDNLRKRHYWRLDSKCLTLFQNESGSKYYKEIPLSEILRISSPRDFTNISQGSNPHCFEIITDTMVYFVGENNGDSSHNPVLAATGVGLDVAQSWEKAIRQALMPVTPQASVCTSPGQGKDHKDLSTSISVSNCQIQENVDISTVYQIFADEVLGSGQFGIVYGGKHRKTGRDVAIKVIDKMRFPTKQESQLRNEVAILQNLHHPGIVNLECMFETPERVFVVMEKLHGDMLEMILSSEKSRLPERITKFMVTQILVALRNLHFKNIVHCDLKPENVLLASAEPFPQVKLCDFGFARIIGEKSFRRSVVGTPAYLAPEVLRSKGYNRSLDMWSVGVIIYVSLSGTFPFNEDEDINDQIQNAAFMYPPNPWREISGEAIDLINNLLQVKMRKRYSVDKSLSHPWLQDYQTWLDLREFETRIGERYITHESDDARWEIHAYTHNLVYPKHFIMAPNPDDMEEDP
# UniProt Q9BSG0, sequence (Q9BSG0 whole entry, looked up): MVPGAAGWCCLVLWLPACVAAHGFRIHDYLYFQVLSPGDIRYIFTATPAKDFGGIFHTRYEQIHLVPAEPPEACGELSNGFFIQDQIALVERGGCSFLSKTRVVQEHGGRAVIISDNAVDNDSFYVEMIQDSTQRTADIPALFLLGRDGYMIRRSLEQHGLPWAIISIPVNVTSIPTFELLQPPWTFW
# UniProt Q9Y4D7, sequence (Q9Y4D7 whole entry, looked up): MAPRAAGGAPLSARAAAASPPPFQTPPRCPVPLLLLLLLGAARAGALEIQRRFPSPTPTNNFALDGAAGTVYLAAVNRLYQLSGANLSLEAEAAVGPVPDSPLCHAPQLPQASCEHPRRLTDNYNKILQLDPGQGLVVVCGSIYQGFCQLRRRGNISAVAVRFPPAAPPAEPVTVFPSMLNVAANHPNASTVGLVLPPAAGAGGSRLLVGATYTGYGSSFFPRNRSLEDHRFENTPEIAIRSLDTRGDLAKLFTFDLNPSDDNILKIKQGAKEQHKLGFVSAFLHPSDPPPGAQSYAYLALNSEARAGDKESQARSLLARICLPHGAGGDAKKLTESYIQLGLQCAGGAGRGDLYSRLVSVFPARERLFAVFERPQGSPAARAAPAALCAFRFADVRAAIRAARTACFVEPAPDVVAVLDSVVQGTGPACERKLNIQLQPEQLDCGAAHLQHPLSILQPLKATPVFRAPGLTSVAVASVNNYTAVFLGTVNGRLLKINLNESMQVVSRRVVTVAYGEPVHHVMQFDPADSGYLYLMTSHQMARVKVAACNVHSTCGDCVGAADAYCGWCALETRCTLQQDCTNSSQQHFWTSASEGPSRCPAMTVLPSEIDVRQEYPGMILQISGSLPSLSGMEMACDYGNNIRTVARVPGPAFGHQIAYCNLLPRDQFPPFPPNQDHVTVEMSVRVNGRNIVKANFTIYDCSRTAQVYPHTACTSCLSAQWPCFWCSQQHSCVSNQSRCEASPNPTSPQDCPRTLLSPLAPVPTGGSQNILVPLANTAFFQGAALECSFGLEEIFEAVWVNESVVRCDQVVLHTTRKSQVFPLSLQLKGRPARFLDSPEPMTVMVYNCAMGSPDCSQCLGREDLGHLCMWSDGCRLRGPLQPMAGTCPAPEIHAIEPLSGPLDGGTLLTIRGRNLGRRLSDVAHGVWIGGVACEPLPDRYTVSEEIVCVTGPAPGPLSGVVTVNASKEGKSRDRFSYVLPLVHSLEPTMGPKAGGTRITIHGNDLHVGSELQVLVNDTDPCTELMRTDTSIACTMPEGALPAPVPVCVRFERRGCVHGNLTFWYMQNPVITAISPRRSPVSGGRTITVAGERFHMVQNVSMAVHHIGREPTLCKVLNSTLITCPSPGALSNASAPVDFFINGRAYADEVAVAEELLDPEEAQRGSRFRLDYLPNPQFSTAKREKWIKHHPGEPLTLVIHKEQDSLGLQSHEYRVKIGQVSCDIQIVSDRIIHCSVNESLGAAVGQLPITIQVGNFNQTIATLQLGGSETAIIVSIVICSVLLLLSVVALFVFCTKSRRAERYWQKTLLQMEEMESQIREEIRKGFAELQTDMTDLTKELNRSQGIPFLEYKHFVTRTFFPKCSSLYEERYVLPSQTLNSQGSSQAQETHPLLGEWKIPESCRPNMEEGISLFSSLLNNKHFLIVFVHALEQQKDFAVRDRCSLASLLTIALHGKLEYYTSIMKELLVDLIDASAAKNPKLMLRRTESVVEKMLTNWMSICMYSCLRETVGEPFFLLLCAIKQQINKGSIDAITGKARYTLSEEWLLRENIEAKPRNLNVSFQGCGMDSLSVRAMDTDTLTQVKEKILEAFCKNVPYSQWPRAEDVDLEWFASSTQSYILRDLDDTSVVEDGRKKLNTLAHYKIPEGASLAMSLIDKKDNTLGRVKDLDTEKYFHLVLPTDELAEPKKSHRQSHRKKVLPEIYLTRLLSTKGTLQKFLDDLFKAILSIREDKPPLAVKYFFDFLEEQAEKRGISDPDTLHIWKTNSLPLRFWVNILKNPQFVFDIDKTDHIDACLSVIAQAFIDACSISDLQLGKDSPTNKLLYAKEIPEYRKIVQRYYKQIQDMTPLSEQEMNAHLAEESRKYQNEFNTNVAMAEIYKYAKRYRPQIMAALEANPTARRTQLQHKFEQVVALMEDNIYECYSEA
# UniProt P07737, sequence (P07737 whole entry, looked up): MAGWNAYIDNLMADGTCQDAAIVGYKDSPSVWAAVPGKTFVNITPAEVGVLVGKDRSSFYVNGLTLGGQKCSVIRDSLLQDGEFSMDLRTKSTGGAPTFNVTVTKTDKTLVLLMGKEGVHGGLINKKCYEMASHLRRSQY
# UniProt Q9NXJ5, sequence (Q9NXJ5 whole entry, looked up): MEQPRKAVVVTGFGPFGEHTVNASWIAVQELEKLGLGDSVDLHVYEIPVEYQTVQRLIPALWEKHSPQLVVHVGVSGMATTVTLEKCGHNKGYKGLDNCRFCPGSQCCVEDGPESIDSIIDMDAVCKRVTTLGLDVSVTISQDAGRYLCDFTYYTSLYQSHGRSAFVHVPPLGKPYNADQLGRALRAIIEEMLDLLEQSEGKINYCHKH
# UniProt O60927, sequence (O60927 whole entry, looked up): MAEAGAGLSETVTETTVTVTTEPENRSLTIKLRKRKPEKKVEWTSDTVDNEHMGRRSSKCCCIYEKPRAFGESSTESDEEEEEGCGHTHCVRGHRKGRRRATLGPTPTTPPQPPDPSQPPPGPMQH
# UniProt Q15054, sequence (Q15054 whole entry, looked up): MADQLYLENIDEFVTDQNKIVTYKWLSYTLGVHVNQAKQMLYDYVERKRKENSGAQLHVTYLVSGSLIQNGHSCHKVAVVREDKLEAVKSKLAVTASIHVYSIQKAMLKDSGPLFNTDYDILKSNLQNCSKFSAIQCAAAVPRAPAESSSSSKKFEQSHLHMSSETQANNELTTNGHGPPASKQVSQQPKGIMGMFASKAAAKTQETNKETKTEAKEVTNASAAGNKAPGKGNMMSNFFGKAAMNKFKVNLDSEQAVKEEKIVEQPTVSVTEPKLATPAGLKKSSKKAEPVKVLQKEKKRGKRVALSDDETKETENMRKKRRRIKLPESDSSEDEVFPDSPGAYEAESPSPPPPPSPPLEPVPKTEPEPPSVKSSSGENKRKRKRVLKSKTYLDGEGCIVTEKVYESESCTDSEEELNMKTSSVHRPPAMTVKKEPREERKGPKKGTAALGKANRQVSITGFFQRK
# UniProt P60673, sequence (P60673 whole entry, looked up): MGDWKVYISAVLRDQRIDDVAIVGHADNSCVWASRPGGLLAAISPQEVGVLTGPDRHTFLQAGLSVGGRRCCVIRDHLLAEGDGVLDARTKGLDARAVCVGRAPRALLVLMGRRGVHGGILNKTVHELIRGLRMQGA
Target,log2 fold change [1],log2 fold change [2],log2 fold change [3],log2 fold change [4],log2 fold change [5]
PREP (UniProt H0Y5Y0),0.086,,,,
PIM1 isoform 2 (UniProt P11309),-0.191,-0.115,-0.046,-0.127,-0.025
PICALM (UniProt H0YEH1),-0.303,0.018,-0.027,-0.138,0.075
PYGO2 (UniProt Q9BRQ0),0.011,0.064,0.031,,0.024
PCBP2 (UniProt F8VRH0),0.232,,,,
PHKG1 isoform 2 (UniProt Q16816),-0.493,,,-0.375,-0.054
PIP5K1A (UniProt Q99755),-0.096,-0.058,0.067,,0.059
POM121C (UniProt A8CG34),-0.02,0.058,0.042,,
PFN3 (UniProt P60673),-0.004,,,0.072,
PRADC1 (UniProt Q9BSG0),0.018,0.267,0.021,,-0.029
PUF60 isoform 2 (UniProt Q9UHX1),0.238,0.091,0.109,0.035,
PTK2 isoform 2 (UniProt Q05397),,0.07,0.081,,-0.324
POLR2F (UniProt U3KPV3),,,,,-0.113
PRKD3 (UniProt O94806),-0.386,0.035,0,0.206,
PMS1 (UniProt P54277),-0.006,-0.011,-0.056,0,-0.06
PIAS2 (UniProt O75928),,,,0.001,0.046

Target,log2 fold change [1],log2 fold change [2],log2 fold change [3],log2 fold change [4],log2 fold change [5]
PDE4DIP (UniProt E9PS60),-0.257,,,0.074,-0.12
POLD3 (UniProt Q15054),0.034,-0.004,0.002,0.019,0
PMPCA (UniProt Q10713),-0.012,0.019,0.031,0.028,-0.013
PFN1 (UniProt I3L3D5),0.164,0.007,0.065,,
PFN1 (UniProt P07737),-0.007,-0.004,0.009,0,-0.004
PPP1R11 (UniProt O60927),0.001,-0.025,-0.095,,0.014
PLXND1 (UniProt Q9Y4D7),,-0.039,0.082,,0.029
PIK3CB (UniProt P42338),-0.033,-0.066,-0.054,0.518 (active),-0.049
PNPLA4 (UniProt P41247),-0.019,,,-0.009,0.201
PPME1 (UniProt Q9Y570),,0.057,-0.02,,0.06
PGPEP1 (UniProt Q9NXJ5),0.012,0.027,-0.071,-0.013,-0.025
PMS2 (UniProt P54278),0.039,-0.021,0.005,0.024,-0.031
PWP1 (UniProt Q13610),0.088,0.041,-0.041,-0.052,-0.004
"PHGDH, A0A286YFE1",,0.061,-0.111,,-0.095
PFKFB2 (UniProt O60825),-0.008,0.016,0.001,0.03,-0.001
